Measured values from PubChem BioAssay AID977622 (Broad Institute, 2014).
Screen size: about 1,900 compounds; fewer than 10 were called active. Not shown: some 39% with an inconclusive outcome.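 The calls were made as follows: active = Green signal of the normal strain falls at least twice as much as red signal of the resistant mutant, with overall culture growth loss under a set limit; inconclusive = no clear call, values can overlap the other calls; inactive = the rest.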 A selection follows.

How the values were obtained:
[1] = wild-type E. coli growth inhibition versus h38 humanized strain – h38 mutant RFP, wild-type GFP, cherry-pick, dose response (AID 977622); conditions: activity change: E. coli mixed culture, total growth OD600 at 50 uM, at 50 µM
[2] = tested on: E. coli h38 humanized mutant ribosome RFP fluorescence, mixed culture, 24 h; experiment: as above; conditions: h38 mutant RFP at 50 uM; at 50 µM

SMILES	activity change [1] [%]	outcome [1]	activity change [2] [%]
CC(NC(=O)c1c(N)[nH]c(C(=O)c2ccccc2)c1-c1ccccc1Br)c1cccc2ccccc12 (stereo not given)	-15.6	inactive	41.2
COC(=O)CN1C(=S)N(c2ccc(F)cc2)C(=O)C1CC(=O)Nc1ccc(F)cc1 (stereo not given)	-1.47	inactive	-5.83
COc1cc(OC)cc(C(=O)N[C@H](C(=O)OCC(=O)Nc2ccc(F)c(F)c2F)C(C)C)c1	-1.83	inactive	-9.06
O=C(NCc1ccccc1)c1ccc(-c2cn[nH]c2)c2ccoc12	-21.8	inactive	-23.8
CCC(=O)Nc1nc2c(OC)ccc(OC)c2s1		inactive	-14.1
O=C(Nc1cccc(Cl)c1)N1C[C@@H]2[C@H](c3ccccc31)[C@@H](CO)N2C(=O)c1cccnc1	7.11	inactive	2.16
c1ccc(SCc2nc3ccccc3s2)nc1	-3.53	inactive	8.07
Cc1ccc(NS(=O)(=O)c2ccc3c(c2)CCC(=O)N3)cc1C	-8.95	inactive	-10.9
O=C(Nc1cccc(F)c1)N1C[C@@H]2[C@H](c3ccccc31)[C@H](CO)N2C(=O)Cc1ccccn1	4.66	inactive	-3.32
COc1ccc(-c2cc(C(=O)Nc3ccc(C(N)=O)cc3)c3ccccc3n2)cc1OC	8	inactive	-4.25
N#Cc1ccc(-c2ccc(C3[C@H]4CNC[C@@H]3N4S(=O)(=O)c3ccc(-c4ccccc4)cc3)cc2)cc1 (stereo not given in full)	-54.5	inactive	244
Nc1ccc(C(=O)OCCCc2nc3cc4ccccc4cc3[nH]2)cc1	3.79	inactive	0.364
O=C(NCc1nc2ccccc2[nH]1)c1ccc(S(=O)(=O)N2CCCC2)cc1	-24.9	inactive	2.82
CC[n+]1c(C)cc2c(sc3ccccc32)c1C	-0.26	inactive	-7
COc1ccccc1NC(=O)CSc1ncc(CO)n1Cc1ccc(F)cc1	-27.8	inactive	-17.1
CSc1ccc(CN(C)C(=O)C(c2ccccc2)c2ccccc2)cc1	-21.9	inactive	-20.3
O=C(Nc1ccc(C(=O)Nc2ccccc2Cl)cc1)c1cccnc1	-26.4	inactive	-26
COC(=O)c1ccc(CCc2cc(O)c(Br)cc2O)cc1	-52.8	inactive	27.3
O=C(Nc1ccc(C(=O)c2ccccc2)cc1)c1ccccc1	-40.2	inactive	-22.1
OC[C@H]1[C@H](c2ccc(-c3ccc(F)cc3)cc2)[C@@H]2CN(Cc3ccncc3)CCCCN12	-3.55	inactive	-17.5
O=C(NCCCn1ccnc1)c1sc2cc([N+](=O)[O-])ccc2c1Cl	-6	inactive	-1.75
CCC1(CC)NC(=O)N(CC(=O)N2N=C(c3ccc(Cl)cc3)CC2c2ccco2)C1=O (stereo not given)	-19.3	inactive	-38.4
O=C(COc1cccc2c1CCN(Cc1ccccc1F)C2=O)N1CCCCC1	-32.1	inactive	
O=C(Nc1cccc(S(=O)(=O)c2cccc(NC(=O)C3CC3)c2)c1)C1CC1	-38.1	inactive	4.96
O=S(=O)(Cc1ccccc1)N1CCCCN2[C@@H](CO)[C@@H](c3ccc(-c4cccnc4)cc3)[C@@H]2C1	-6.81	inactive	16.2
Cc1noc(C)c1NC(=O)Nc1ccc2c(c1)C(=O)N([C@@H](C)CO)C[C@@H](C)[C@@H](CN(C)C(=O)Nc1ccc3c(c1)OCO3)OCCCC[C@@H](C)O2	-2.53	inactive	20.3
Fc1ccc(-c2nc3c(Cl)cc(C(F)(F)F)cn3c2Cc2ccsc2)cc1	-5.9	inactive	5.92

SMILES	activity change [1] [%]	outcome [1]	activity change [2] [%]
COC(=O)CN1C(=S)N(c2ccc(F)cc2)C(=O)C1CC(=O)Nc1ccc(OC)cc1 (stereo not given)	-4.61	inactive	9.32
CCOc1ccc(C(C)=O)cc1CN1C(=O)NC2(CCCCCCC2)C1=O	-23.9	inactive	-21
O=C(c1ccc2c3c(cccc13)CC2)N1CCN(c2ncccn2)CC1	-3.01	inactive	-11.5
Cc1ccc(NC(=O)CN(C)S(=O)(=O)c2cccc3cccnc23)cc1F	-37.4	inactive	-40.8
O=c1[nH]c2cc([N+](=O)[O-])ccc2c2ccccc12	4.42	inactive	
COC(=O)c1cc2c(c3c4cc(F)ccc4n(S(=O)(=O)c4cccc(C)c4)c13)C(=O)N(Cc1ccco1)C2	-11.5	inactive	17.4
O=C(Cc1ccc(Cl)cc1)c1ccc(O)cc1	-1.58	inactive	
Cc1ccc(Cc2c(-c3ccc(C#N)cc3)nc3ccc(Br)cn23)cc1	2.82	inactive	-11
O=c1c2ccccc2cnn1Cc1n[nH]c(=S)n1C1CC2CCC1C2 (stereo not given)	-3.34	inactive	-28.9
Cc1cccc(-c2ccc([C@H]3[C@H](CO)N4CCCCN(S(=O)(=O)c5ccccc5C)C[C@@H]34)cc2)c1	4.65	inactive	11.4
Nc1ccc2nc(-c3ccc(Cl)cc3)[nH]c2c1		inactive	-11.3
CS(=O)(=O)N1CC2CCCN2c2ccc(C(F)(F)F)cc21 (stereo not given)	-10.4	inactive	2.53
Cc1ccc(C)c(N(CC(=O)NC2CCCC2)C(=O)c2oc(C(C)(C)C)cc2C)c1	-14.2	inactive	21
COc1cc2ccccc2cc1C(=O)NC1CCCCC1	-0.887	inactive	
COCCCNC(=O)c1ccc(-c2nc3ccccc3nc2-c2ccccc2)cc1	-2.27	inactive	8.8
Cc1ccc(NC(=O)CCCSc2ccccc2)cc1S(=O)(=O)N1CCOCC1	7.64	inactive	4.8
NC(=O)c1cc(C(=O)c2ccc(Cl)cc2)c[nH]1	-13.1	inactive	0.863
Cc1noc(C)c1NC(=O)Nc1ccc2c(c1)C(=O)N([C@@H](C)CO)C[C@H](C)[C@@H](CN(C)C(=O)Nc1ccc3c(c1)OCO3)OCCCC[C@H](C)O2	-13.3	inactive	7.1
O=C(c1ccccc1)N(c1ccccc1)c1nccc2ccccc12	-7.9	inactive	31.1
Cc1ccc(S(=O)(=O)Nc2ccccc2CNc2cccc(C)n2)cc1	-17.7	inactive	
CCC(C(=O)Nc1ccsc1C(=O)OC)c1ccccc1 (stereo not given)	-5.91	inactive	40.7
CCOc1ccc(-c2nc(-c3cccs3)c(CC(=O)O)s2)cc1OC	-21.4	inactive	-8.71
COc1ccc(NS(=O)(=O)c2ccc(Cl)c(NC(=O)c3ccccc3F)c2)cc1	-40	inactive	-6.96
Cc1noc(C)c1NC(=O)Nc1ccc2c(c1)C(=O)N([C@@H](C)CO)C[C@@H](C)[C@H](CN(C)C(=O)Nc1ccc3c(c1)OCO3)OCCCC[C@H](C)O2	-12.5	inactive	-3.87
COc1cc(-c2ccc(N3C(c4ccsc4)=Cc4ccc(F)cc4C3c3c[nH]c4ccc(C#N)cc34)cc2)cc(OC)c1OC (stereo not given)	7.16	inactive	8.77
c1ccc2c(c1)CSc1ccccc1N2	-5.5	inactive	-11.4
CC(C)=C(c1ccc(Cl)cc1)c1c(N)ncnc1N	-10.9	inactive	-21.6
